Bioassay records (PubChem BioAssay)
IEC-6 cytotox: cytotoxicity in IEC-6 intestinal epithelial cells, primary screen, cytotoxicity control for KLF5 inhibitor project, cell-based, luminescence | IEC-6 cytotoxicity, luminescence viability | inhibition, % at 5 µM | 290,000 tested, 0.78% active | AID 1825, 2009; in the data active = inhibition above about 22%;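 also: 0% = plate median of test compound wells and 100% = cytotoxic reference compound wells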
Ba/F3 V617F tox: reduced viability of JAK2V617F-dependent Ba/F3 cells, primary screen, JAK2V617F inhibitor project, cell-based, Ba/F3 EpoR-JAK2V617F, luminescence; ATP luminescence; inhibition, % at 5.6 µM; 220,000 tested, 1.1% active; AID 1446, 2008;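 active = inhibition above the campaign mean plus 3 SD over all tested compounds, cut at about 24% in these data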;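 also: cytokine-independent growth of Ba/F3 cells driven by EpoR plus mutant JAK2; 0% = DMSO-treated cells and 100% = JAK inhibitor I control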
KLF5 inh: KLF5 expression inhibitors, primary screen, DLD-1 cells, luminescence; AID 1700, 2009; DLD-1 KLF5 promoter-luciferase reporter; inhibition, % at 5 µM; 290,000 tested, 0.23% active;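 active = inhibition above a per-plate limit of that plate's mean compound inhibition plus 3 SD, cut at about 60% in these data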;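 also: 0% = DMSO wells and 100% = LY294002 at 200 µM; higher means less KLF5 promoter-driven luciferase light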
BaF3 tox: parental Ba/F3 cell viability inhibition, counter-screen for JAK2V617F inhibitor project, murine pro-B, CellTiter-Glo luminescence; 220,000 tested, 1.1% active; AID 1486, 2009; inhibition, % at 5.6 µM; CellTiter-Glo ATP luminescence;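 active = inhibition above a per-campaign cutoff, the mean inhibition of all tested compounds plus 3 SD, cut at about 27% in these data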;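 also: 0% = DMSO wells and 100% = JAK Inhibitor I control wells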
APP transl inh: inhibitors of APP translation via 5'UTR reporter, primary screen, APP 5'UTR luciferase, SH-SY5Y cells; SH-SY5Y APP 5'UTR-luciferase reporter, luminescence; AID 1285, 2008; 190,000 tested, 0.82% active; inhibition, % at 2 µM;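 active = inhibition above a set limit, derived from the sample mean plus 3 SD, cut at about 45% in these data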
aSyn UTR inh: MLPCN primary screen, SNCA 5' untranslated region; inhibition, % (tested at 7.5 µM); 300,000 tested, 0.82% active; AID 1813, 2009; alpha-synuclein 5'UTR reporter, inhibitor activity; in the data active = inhibition above about 60%;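 also: H4 neuroglioblastoma cells stably carrying SNCA 5'UTR luciferase fusion; 0% = DMSO wells and 100% = positive control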
Active calls of the source: *; x = no result given. The list is not random: actives were taken first. Their share in the collection is about 2.1%.

SMILES | IEC-6 cytotox | Ba/F3 V617F tox | KLF5 inh | BaF3 tox | APP transl inh | aSyn UTR inh
COC(CNC(=O)[C@H](Cc1ccccc1)N1Cc2ccccc2C1=O)OC | -1 | x | -8 | x | x | 14
C[N+]1(CCCOC(=O)C2(c3ccccc3)CCCC2)CCOCC1 | 0 | 6 | 18 | 58* | -5 | 0
CC1=C(C(=O)Nc2ccccc2)C(c2cccnc2)n2ncnc2N1 (stereo unspecified) | 10 | 7 | -5 | 1 | 14 | -14
COc1ccc(Nc2nnc(SCC(=O)Nc3ccc4[nH]c(=O)[nH]c4c3)s2)cc1 | 7 | 3 | -16 | -1 | 9 | 4
COc1ccc(Oc2c(Cl)cnn(-c3ccc(Cl)c(Cl)c3)c2=O)cc1 | 1 | 3 | 19 | 11 | -11 | 73*
Cc1ccc(CN=C(N)Nc2nc(C)cc(C)n2)cc1 | 48* | 81* | -23 | 77* | 71* | 117*
COc1ccc(C(=O)OCN2C(=O)c3ccccc3C2=O)cc1 | 4 | 0 | -23 | 8 | 16 | -7
O=C1c2cccc3c(Cl)ccc(c23)C(=O)N1O | 22* | -2 | -2 | 5 | -6 | 10
CN(C)S(=O)(=O)c1ccc(C(=O)Nc2nnc(-c3cccs3)o2)cc1 | 15 | 4 | 7 | 0 | -3 | 13
CCCCc1ccc(N/C(N)=N/c2nc(C)cc(C)n2)cc1 | 12 | 41* | -3 | 35* | x | 41
COC(=O)c1[nH]c2cccc(OC)c2c1NC(=O)C(C)N1CCC(C)CC1 (stereo unspecified) | 3 | -1 | -6 | 3 | 66* | 13
CC(C)(C)NC(=O)CSc1nnc(NC(=O)c2ccccc2Cl)s1 | 7 | -4 | -30 | 0 | 46* | -10
O=C(O)CCn1nnc(-c2cccs2)n1 | 4 | 2 | -13 | 2 | 4 | 10
Cc1sc(NC(=O)C2CSC3(C)CCC(=O)N23)nc1-c1ccccc1 (stereo unspecified) | x | x | x | x | x | 8
CN(C)c1ccc(CNc2nc3ccccc3s2)cc1 | -7 | x | 64* | x | x | 80*
CCC(=O)c1ccc(OCC(=O)OCC(=O)c2cc(C)n(C)c2C)cc1 | 2 | x | -27 | x | x | 1
COc1ccccc1C(=O)NC(=O)COC(=O)CNC(=O)c1ccc(Cl)cc1Cl | x | x | x | x | x | -3
CNC(=S)NNC(=O)c1cccc(N(C)C)c1 | 5 | 1 | -7 | 7 | -10 | 13
COc1ccc(CN2CCNC(=O)C2CC(=O)N(C)C2CCOCC2)c(F)c1 (stereo unspecified) | 5 | x | -16 | x | x | 4
CCOC(=O)CS(=O)(=O)c1nc(-c2ccccc2)cc(C(F)(F)F)n1 | 28* | 79* | 8 | 10 | 57* | -21
COc1ccc(Nc2nc(-c3c(C)nc4ncccn34)cs2)cc1 | 86* | 83* | 84* | 83* | 94* | x
Cc1noc(C)c1COc1ccc(CC(=O)NCc2ccccc2)cc1 | 79* | 72* | 62 | 73* | 86* | 72*
CCOC(=O)c1c(NC(=O)COC(=O)c2ccncc2)sc(C)c1C | -4 | 3 | 18 | 8 | -11 | 11
CCOC(=O)C1=C(C)N=c2s/c(=C\c3ccc(O)c([N+](=O)[O-])c3)c(=O)n2C1c1ccccc1OC (stereo unspecified) | -12 | x | -3 | x | x | 5
c1cn(CCCNC2=NCCCCC2)cn1 | 2 | 2 | -2 | 91* | -8 | 28
SMILES | IEC-6 cytotox | Ba/F3 V617F tox | KLF5 inh | BaF3 tox | APP transl inh | aSyn UTR inh
CCOc1ccc(Cc2nc(N)nc(N)n2)cc1 | -6 | -1 | -18 | 3 | -9 | 6
Cn1c(=O)n(C)c2cc(NS(=O)(=O)c3ccc4c(c3)CCCC4)ccc21 | 19 | 25* | -33 | 28* | 2 | -33
Cc1ccc2[nH]c(C)c(/C=C/c3cc[n+](C)cc3)c2c1 | -1 | x | -10 | x | x | 54
CC(=NCc1ccco1)c1c(C)[nH]n(-c2nc3ccccc3s2)c1=O | -3 | 3 | -13 | 6 | -153 | 31
Cc1ccc(NC(=O)C2CC(O)CN2C(=O)OCc2ccccc2)c(C)c1 (stereo unspecified) | -4 | x | -10 | x | x | -6
CC1(C)C2CC=C(/C=N/NC(=S)Nc3cccnc3)C1C2 (stereo unspecified) | -6 | -2 | -4 | 4 | -18 | 0
O=C(CSc1nc2ccccc2c(=O)[nH]1)Nc1ccccc1O | -1 | x | -41 | x | x | -9
